Experimental data as given in PubChem BioAssay (NCI).
The panel holds about 83,000 compounds, 20% with a hit somewhere; the sample as a whole holds those more often.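 Values shown are percent growth following 48 h exposure of cells in 96-well plates to a single concentration of compound; below 10 was considered active.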 Unmarked numbers belong to inactive results. The source made the active and inactive calls.

Each compound was assayed on MDA-MB-468 breast (assay: NCI-60 one-dose screen, 48 h (100 = growth as untreated, 0 = no growth, -100 = all killed)). Conditions: 10 µM unless noted.

**Q.** How did the growth turn out when `CC1(C)NCCC[C@]2(C)[C@H]3C=CC4=C5C[C@](C)(CO)CC[C@]5(C)CC[C@@]4(C)[C@]3(C)CC[C@@H]12` was run?
**A.** -79.5% [100 µM] (active)

**Q.** Which growth does the source give for `COc1cc(F)c(/C=C/c2cc(/C=C/c3cc(OC)c(OC)cc3F)on2)cc1OC` here?
**A.** 77.6%

**Q.** With `CNC(=O)c1cc(Oc2ccc3c(c2)sc2nc(-c4ccc(NC(C)=O)cc4)cn23)ccn1` as the compound, how does the growth read?
**A.** 86.3%

**Q.** How did the growth turn out when `CCN1C(=O)N(CC)C2C1NN=C1SCC(=O)N12` (stereo not drawn) was run?
**A.** 18.2%

**Q.** `Nc1nc(Nc2ccccc2SSc2ccccc2Nc2nc(N)nc(-c3cccc(Br)c3)n2)nc(-c2cccc(Br)c2)n1` was tested. Which growth did it give?
**A.** 95.4%

**Q.** For `Cc1ccc(N2C(=O)C=CC2=O)cc1`, which growth is on record?
**A.** -25.2% (active)

**Q.** For `O=C(Nc1cccc(C2=NCCN2)c1)c1ccc(OCCCOc2ccc(C(=O)Nc3cccc(C4=NCCN4)c3)cc2)cc1`, which growth is on record?
**A.** -24.4% (active)

**Q.** `COc1ccc(/C(C)=C(\c2ccc(OCCN3CCOCC3)cc2)c2ccc(OC(=O)C3CCCCC3)cc2)cc1` was tested. Which growth did it give?
**A.** 116%

**Q.** `S=c1[nH]nc(CSc2ncnc3c2c(-c2ccccc2)cn3-c2ccc(Cl)cc2)o1` was tested. Which growth did it give?
**A.** 108%

**Q.** Which growth does the source give for `CNC(=O)c1cc(Oc2ccc3nc(NC(=O)c4cc(N5CCOCC5)cc(C(F)(F)F)c4)sc3c2)ccn1` here?
**A.** 63.7%

**Q.** Which growth does the source give for `COc1cc(N=Nc2ccc(O)c3ncccc23)c2ncccc2c1` here?
**A.** -36.5% (active)

**Q.** `Cc1nn(-c2ccccc2)c(-n2ccnc2)c1/C=N/Nc1nc(-c2ccc(F)cc2)cs1` was tested. Which growth did it give?
**A.** 27.3%

**Q.** How did the growth turn out when `COc1cnc2c(c1)C(=O)c1c-2n(CCCBr)c(=O)c2cc([N+](=O)[O-])ccc12` was run?
**A.** -15.8% (active)
